Screens from PubChem BioAssay.
Luciferase inh – blocks purified firefly luciferase enzyme activity | purified P. pyralis luciferase, luminescence, biochemical | Potency, µM (top dose mostly 115 µM), actives largely listed as inhibitors | 76,000 tested, 2.5% active | AID 1347043 | P08659; active = well fitted curve in the direction sought with a large enough effect; inconclusive = small, poorly fitted or top-dose-only effect, or another doubt; inactive = no such curve, though single readings can be large; an effect the other way counts as inactive or inconclusive; note: % is set by controls: 0 for no effect and ±100 for the full control effect; nearly all actives have a fitted effect of over 65% in size
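Luminescence read by CCD imaging after purified firefly luciferase (10nM final) was added to substrate buffer holding 10uM D-luciferin and 10uM ATP, pH 7.5, pre-dosed with compound.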
NPR1 antag – blocks ANP-stimulated signaling of human Npr1 receptor; P16066; HEK293 hNpr1 GloSensor cGMP, ANP-stimulated luminescence; Potency, µM (titrated, usually from 46.3 µM), for inactives: at the top dose activity change, negative = inhibition, actives largely listed as inhibitors; 76,000 tested, 1.6% active; AID 1347048; note: % is set by controls: 0 for no effect and ±100 for the full control effect; nearly all actives have a fitted effect of over 60% in size
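HEK293 cells stably expressing human Npr1 and cGMP GloSensor pGS-40F, loaded 2 h with 2% GloSensor reagent, given compound 30 min at room temperature. Luminescence read before and 20 min after 0.1 nM hNppA.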
HEK293 tox – cytotoxic compounds in HEK 293 cells. HEK 293 viability, ATP luminescence (CellTiter-Glo), 48-72 h. 94,000 tested, 6.6% active. AID 1345083. Potency, µM (highest dose often 115 µM), for inactives: at the top dose activity change, negative = cytotoxicity, hits mostly inhibitors; active = well fitted curve in the direction sought with a large enough effect; inconclusive = small, poorly fitted or top-dose-only effect, or another doubt; inactive = no such curve, though single readings can be large; an effect the other way counts as inactive or inconclusive; note: % is set by controls: 0 for no effect and ±100 for the full control effect; nearly all actives have a fitted effect of over 60% in size
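250 HEK 293 cells/well; compound by pintool; incubated 48 or 72 hr at 37 degree Celsius; CellTiter-Glo added, 10 min RT, luminescence imaged.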
NIH3T3 tox – cytotoxic compounds in NIH 3T3 cells. NIH 3T3 viability, CellTiter-Glo ATP luminescence, 48-72 h. Potency, µM (series often up to 96.7 µM), for inactives: top-dose activity change, negative = cytotoxicity, actives largely listed as inhibitors. 94,000 tested, 4.3% active; active = well fitted curve in the direction sought with a large enough effect; inconclusive = small, poorly fitted or top-dose-only effect, or another doubt; inactive = no such curve, though single readings can be large; an effect the other way counts as inactive or inconclusive; note: % is set by controls: 0 for no effect and ±100 for the full control effect; nearly all actives have a fitted effect of over 55% in size
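First NIH 3T3 cells are plated at 400 cells/well; next compound is pinned in; then plates incubate 48 or 72 hr at 37 °C; finally CellTiter-Glo is added and luminescence read after 10 min.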
Npr1 antag conf – hNpr1 antagonism, confirmation assay; HEK293 hNpr1 cGMP GloSensor luminescence, ANP-stimulated; Potency, µM (highest dose often 57.6 µM), inactives show at the top dose activity change, negative = inhibition, usual class: inhibitors; shares compounds with NPR1 antag; 1,400 tested, 76% active; note: nearly all actives have a fitted effect of over 70% in size
Npr2 selectivity – selectivity test of Npr1 antagonists against human Npr2 | 1,400 tested, 67% active | HEK293 hNpr2 GloSensor cGMP luminescence, CNP-stimulated | AID 1347046 | Potency, µM (titrated, usually from 57.6 µM), inactives show top-dose activity change, negative = inhibition, most hits filed as inhibitors | shares compounds with NPR1 antag; note: nearly all actives have a fitted effect of over 70% in size
Target sequence (P20594 whole entry, looked up): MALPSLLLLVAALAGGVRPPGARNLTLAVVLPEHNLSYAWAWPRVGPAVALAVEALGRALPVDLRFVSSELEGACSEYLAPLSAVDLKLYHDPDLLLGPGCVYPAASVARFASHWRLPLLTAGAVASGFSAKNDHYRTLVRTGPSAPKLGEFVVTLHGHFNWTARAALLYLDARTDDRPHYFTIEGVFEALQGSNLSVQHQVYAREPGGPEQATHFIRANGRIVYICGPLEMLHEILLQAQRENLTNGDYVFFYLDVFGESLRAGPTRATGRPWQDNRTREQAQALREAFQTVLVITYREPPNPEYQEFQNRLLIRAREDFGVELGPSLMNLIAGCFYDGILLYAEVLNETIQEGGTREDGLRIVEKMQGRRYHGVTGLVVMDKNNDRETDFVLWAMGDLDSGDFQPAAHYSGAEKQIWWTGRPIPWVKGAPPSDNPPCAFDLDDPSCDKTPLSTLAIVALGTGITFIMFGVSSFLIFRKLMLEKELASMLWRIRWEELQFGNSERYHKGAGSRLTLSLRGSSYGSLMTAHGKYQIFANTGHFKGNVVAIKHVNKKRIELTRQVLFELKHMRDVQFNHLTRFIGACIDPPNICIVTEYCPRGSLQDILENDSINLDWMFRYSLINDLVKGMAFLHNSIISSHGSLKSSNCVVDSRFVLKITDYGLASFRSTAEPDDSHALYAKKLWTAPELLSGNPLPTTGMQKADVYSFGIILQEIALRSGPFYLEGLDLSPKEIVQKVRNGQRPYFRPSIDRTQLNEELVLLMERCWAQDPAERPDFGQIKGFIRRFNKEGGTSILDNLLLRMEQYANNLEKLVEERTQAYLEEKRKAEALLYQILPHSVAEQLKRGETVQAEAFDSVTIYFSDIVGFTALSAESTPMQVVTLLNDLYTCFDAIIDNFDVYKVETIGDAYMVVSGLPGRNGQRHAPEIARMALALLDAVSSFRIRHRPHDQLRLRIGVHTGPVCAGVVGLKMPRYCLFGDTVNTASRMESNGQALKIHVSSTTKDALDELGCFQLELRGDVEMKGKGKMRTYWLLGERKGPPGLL
FLuc inh counter – FLuc enzyme inhibition, Npr1 counter-screen | shares compounds with NPR1 antag | purified FLuc enzyme, luminescence, Km substrate | Potency, µM (top dose mostly 57.6 µM), for inactives: at the highest dose activity change, negative = inhibition, most hits filed as inhibitors | 1,400 tested, 0.7% active; active = well fitted curve in the direction sought with a large enough effect; inconclusive = small, poorly fitted or top-dose-only effect, or another doubt; inactive = no such curve, though single readings can be large; an effect the other way counts as inactive or inconclusive; note: 0% is about no effect
GloSensor ctrl – reduces cGMP signal in GloSensor control cells; shares compounds with NPR1 antag; HEK293 GloSensor cGMP, SNP-stimulated, luminescence; Potency, µM (top dose mostly 57.6 µM), without a hit: at the top dose activity change, negative = inhibition, actives largely listed as inhibitors; AID 1347051; 1,400 tested, 69% active; note: % is set by controls: 0 for no effect and ±100 for the full control effect; nearly all actives have a fitted effect of over 70% in size
An asterisk follows results filed as active; i = inactive; ? = inconclusive; . = no result shown; [ ] = another dose, or the depositor's remark. Hits are enriched below; roughly 11% of the tested compounds scored in any of these assays. Unless noted, calls come from the whole dose curve. Potency is the fitted concentration of half-maximal effect.

SMILES | Luciferase inh | NPR1 antag | HEK293 tox | NIH3T3 tox | Npr1 antag conf | Npr2 selectivity | FLuc inh counter | GloSensor ctrl
COc1cc(N2CCC(CO)(Cc3ccccc3C(F)(F)F)CC2)ncn1 | i | 11µM* | ? | ? | 19µM* | 19µM* | -2% | 15µM*
COc1ccccc1CCC(=O)N1C[C@@H](CO)[C@H](N(C)C)C1 | i | 7% | 2% | 1% | . | . | . | .
Cc1nn(-c2ccc(C(F)(F)F)cc2)c(C)c1[C@@H]1C=C[C@@H](NC(=O)c2ccc(N(C)C)cc2)C1 | ? | -14% | ? | ? | . | . | . | .
O=C(c1nnn2c1COC(c1ccc(Cl)cc1)C2)N1CCN(C(=O)c2c(F)cccc2F)CC1 (stereo not drawn) | i | ? | ? | ? | ? | ? | 0% | ?
COc1ccc(C(=O)N[C@H]2[C@H](O)[C@H](O)C[C@@H]2c2ccc(C(F)(F)F)cc2)cc1OC | i | -28%[70.6 µM] | ? | -29%[138 µM] | . | . | . | .
CC(=O)N1CCC(C(=O)N[C@H]2CCN3C(=O)N(c4ccc(OC(F)(F)F)cc4)C(=O)[C@@H]3C2)CC1 | i | -2% | -12% | -11% | . | . | . | .
COc1ccc(-c2cnc3[nH]cc(CC(=O)Nc4cccc(F)c4)c3c2)cc1 | i | -30%[70.6 µM] | ? | ? | . | . | . | .
Cc1ccccc1-c1cnc2[nH]cc(CC(=O)Nc3cccnc3)c2c1 | i | 16µM* | ? | ? | 25µM* | 31µM* | -3%[86.2 µM] | 22µM*
O=C(Nc1ccc(Cl)cc1Cl)c1cnn2ncccc12 | i | 3%[70.6 µM] | ? | -23%[138 µM] | . | . | . | .
CCn1cc(S(=O)(=O)N2C[C@@H](COC)[C@H](c3ccncc3)C2)cn1 | i | -1% | -9% | -13% | . | . | . | .
CC(C)c1noc(-c2cn(C3CCN(C(=O)c4ccc(F)cc4)C3)nn2)n1 (stereo not drawn) | i | -5% | ? | -26% | . | . | . | .
CC1=C(C(=O)OC(C)C)C(c2ccccc2Cl)N2C(CC(=O)N3CCOCC3)=CSC2=N1 (stereo not drawn) | i | 14µM* | ? | -31% | ? | ? | 2% | ?
O=C(c1ccccn1)N1CCN(Cc2ccccc2-c2cccnc2)CC1 | . | . | -18% | -35% | . | . | . | .
CC(C)c1ccc(CNC(=O)C2CCN(c3cc(C(F)(F)F)ncn3)CC2)cc1 | i | 13µM* | ? | ? | 24µM* | 22µM* | 3% | 22µM*
COc1cccc(-c2ccc(NC(=O)C3CCCN3C(=O)Cn3cccn3)cc2)c1 (stereo not drawn) | i | -3% | 2% | 2% | . | . | . | .
CCOC(=O)C1=CN(CC(=O)Nc2c(C)cc(C)cc2C)S(=O)(=O)N=C1C | i | 11µM* | ? | -19% | 24µM* | ? | 0% | 27µM*
Cc1noc(C)c1CCC(=O)NC1CCCc2c1[nH]c1c(Cl)cccc21 (stereo not drawn) | i | -30% | ? | 35µM* | ? | ? | 0% | ?
Cc1nc(-c2ccccc2)n(CC(=O)Nc2ccc(F)cc2)c(=O)c1CCO | i | -11% | ? | ? | . | . | . | .
Cc1ccc(-c2cn3c(n2)CO[C@@H](CNCc2ccc(S(C)(=O)=O)cc2)C3)cc1 | ? | -21%[70.6 µM] | ? | -28%[174 µM] | . | . | . | .
COc1ccc(CN2C[C@@H]3C(=O)N(Cc4ccc5c(c4)OCO5)C(=O)[C@@H]3C2)cc1OC | i | 14µM* | ? | -34% | 17µM* | 19µM* | -2% | 12µM*
CCCCCN(CCC(=O)NCc1ccc2c(c1)OCO2)C(=O)c1cc(C)oc1C | i | 13µM* | ? | 32µM* | ? | ? | 2% | 1%
COc1ccc(C(=O)Nc2ccc(-c3noc([C@@H]4CCCN4Cc4c[nH]c5ccccc45)n3)cn2)cc1 | i | 10µM* | ? | ? | 11µM* | 19µM* | -5% | 11µM*
CN(C)c1cccc(C(=O)N2CCN(C(=O)c3nnn4c3COC(c3ccc(Cl)cc3)C4)CC2)c1 (stereo not drawn) | i | 13µM* | ? | ? | 24µM* | 24µM* | -29% | 24µM*
CC(C)S(=O)(=O)N1CC(Oc2ccc(-c3noc(C4CCOCC4)n3)cc2)C1 | i | 2.2µM* | ? | -14% | 11µM* | 12µM* | -1% | 11µM*
O=C(c1ccccc1F)N1CCC(n2cc(-c3nc(-c4ccccc4)no3)nn2)C1 (stereo not drawn) | i | 14µM* | ? | ? | 22µM* | 22µM* | -13% | 17µM*
SMILES | Luciferase inh | NPR1 antag | HEK293 tox | NIH3T3 tox | Npr1 antag conf | Npr2 selectivity | FLuc inh counter | GloSensor ctrl
CN(C/C=C/c1ccccc1)c1cc(C2CC(O)C2)nc(N)n1 (stereo not drawn) | i | 13µM* | ? | -74% | 22µM* | 17µM* | 1% | 24µM*
O=C1CCN(Cc2ccc(C(F)(F)F)cc2)CCCC(c2nc(-c3cccnc3)no2)CCN1 (stereo not drawn) | i | 8.9µM* | 45µM* | ? | 17µM* | 17µM* | 2% | 15µM*
CC(C)(O)CCc1cccc(C(=O)NCC(O)c2ccccc2Cl)c1 (stereo not drawn) | ? | 1% | -22% | -24% | . | . | . | .
O=C(Nc1ccc(Oc2ccccc2)cc1)O[C@@H]1CO[C@H]2[C@@H]1OC[C@@H]2NS(=O)(=O)c1ccc2ccccc2c1 | i | ? | ? | ? | 17µM* | 15µM* | -13% | 11µM*
NC(=O)C1CCN(C(=O)CC(c2ccccc2)c2cccc(Cl)c2)CC1 (stereo not drawn) | i | -12% | 3% | i | . | . | . | .
CCc1noc(CC2CCOC3(CCN(S(=O)(=O)c4cccc(OC)c4)CC3)C2)n1 (stereo not drawn) | i | 16µM* | ? | ? | 22µM* | 22µM* | -1% | 19µM*
Fc1ccc(CNc2cc3c(cn2)CN(Cc2ccncc2)CCN3)cc1 | i | 2%[70.6 µM] | -51%[172 µM] | -43%[138 µM] | . | . | . | .
Cc1nn(CCC#N)c(C)c1[C@@H]1C=C[C@@H](NC(=O)NCc2ccccc2)C1 | i | 1%[70.6 µM] | -7%[172 µM] | -27%[174 µM] | . | . | . | .
O=C(c1ccc(F)c(F)c1)N1CCC(n2cc(-c3nc(-c4ccccc4)no3)nn2)CC1 | i | 11µM* | ? | ? | 24µM* | 24µM* | -22% | 22µM*
COCC1CN(C(C)=O)CC12CCN(C(=O)COc1ccc(Cl)cc1)CC2 (stereo not drawn) | i | 4% | -15% | ? | . | . | . | .
O=C(c1cccc(Cl)c1)N1CCc2nc(-c3ccc(Cl)cc3)nc(-c3ccccc3)c2C1 | ? | 2% | ? | ? | . | . | . | .
